From PubChem BioAssay AID624202 (National Center for Advancing Translational Sciences (NCATS), 2012)
About 4,000 (1.1%) of roughly 380,000 compounds were called active. Inconclusive results (about 3%) are left out. Calls come from the whole dose curve; as a rule, active = well fitted activation curve with a large enough effect; inconclusive = small, poorly fitted or top-dose-only effect; inactive = no such curve, though single readings can be large or run the other way. The full list was thinned out, with actives kept by preference.

Assay: qHTS Assay to Identify Small Molecule Activators of BRCA1 Expression; note: nearly all actives have a fitted effect of over 80% in size
Conditions: MCF7-BRCA1-FFLuc reporter, luminescence, 48 h; series mostly up to 46.1 µM; activation: at the top concentration
Outline: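 MCF7-BRCA1-FFLuc, 2000 cells/well; 2 h attach, 37 °C/5% CO2; compound 48 h; luciferase substrate 15 min; luminescence end-point. Norm. to genistein 10 microM max activation and DMSO; concentration-response curves fitted.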
Potency is the fitted concentration of half-maximal effect.

activation, inactive:
Cc1[nH]c2ccccc2c1C(c1ccccc1)c1cccs1 (stereo not drawn) -62.9%
CC(C)(C)C1CCC(NC(=O)c2cnn3c2NC(=C2CC2)C=C3C(F)F)CC1 (stereo not drawn) -51.7%
COc1ccc(S(=O)(=O)n2nc(C)c(S(=O)(=O)N3CCCCCC3)c2C)cc1 11.7%
Cc1cccc(-c2noc(CCC(=O)NC3CCCC3)n2)c1 11.6%
COc1cc2[nH]c(C)c(CCN3CCN(c4ccccc4)CC3)c2cc1OC 8.7%
COc1ccc(Nc2nc(NCc3ccco3)nc(N/N=C/c3ccccc3Cl)n2)cc1 65.1%
O=C(COC(=O)c1ccco1)Nc1ccc(Cl)cn1 -5.28%
COc1ccc(-n2c(C)nc3c(cnn3-c3ccc(F)cc3)c2=O)cc1 -6.83%
CC(=O)N1c2ccc(S(=O)(=O)N3CCCCCC3)cc2CC1C(=O)NCc1ccccc1C (stereo not drawn) -1.06%
COc1ccc(NC(=O)c2ccc3nc(C(C)C)oc3c2)cc1OC 43.9%
COc1ccc(NC(=O)Cn2c(=O)n(Cc3ccc(C(=O)NCc4ccccc4Cl)cc3)c(=O)c3ccccc32)cc1 7.5%
Cc1ccc(-n2nnnc2CNC(=O)c2ccccc2C)cc1C -4.16%
COC(=O)c1ccc(CSc2nncn2N)cc1 4.18%
COc1ccc(CNC(=O)c2cc3c(s2)-c2ccccc2OC3)cc1 18.4%
CC1CCN(C2=NC(=O)/C(=C/c3cn[nH]c3-c3ccccc3)S2)CC1 15.9%
O=C(CC(=O)c1cccnc1)c1ccccc1 -40.2%
COc1ccccc1CCNC(=O)c1cccn1-c1nnc(N2CCCCC2)s1 -17%
Brc1ccccc1C1N=C(c2ccccc2)NO1 (stereo not drawn) 42.9%
CCOC(=O)c1ccc(NC(=O)CCn2cnnn2)cc1 -5.89%
Cc1nc2c(-c3ccccc3)c(C)nn2c(C)c1CCC(=O)NCCc1ccccc1 -22.8%
O=C(NCC12CC3CC(CC(C3)C1)C2)c1cc2nc(-c3ccccc3)cc(C(F)(F)F)n2n1 4.13%
COc1cccc(CNC(=O)c2ccc3c(Cl)c4c(nc3c2)CCCC4)c1 10.5%
Brc1cccc[n+]1Cc1cccc(C[n+]2ccccc2Br)c1 9%
Cc1cccc(N2CCN(c3ccc(C(=O)O)cc3NC(=O)c3ccccc3F)CC2C)c1 (stereo not drawn) 27%
CCN1CCN(c2ccc(/C=C/c3ccnc4ccccc34)cc2)CC1 3.84%
Cc1cccc(N2CCN(C(=O)c3cc4c(=O)oc5ccccc5c4s3)CC2C)c1 (stereo not drawn) 1.26%
COc1cccc(CNC(=O)C(NS(=O)(=O)c2ccc3nc(C)sc3c2)C(C)C)c1 (stereo not drawn) 11.8%
Cc1cc(Cl)ccc1OCCCC(=O)NCc1ccccn1 -1.52%
CCOC(=O)c1c(C)[nH]c(C)c1S(=O)(=O)N(C)CC(=O)N1CCN(c2ccccc2)CC1 3.46%
CCCCOC(=O)Nc1nnc(CC(=O)NCc2ccccc2)s1 -16.7%
CC(C)(C)c1ccc(CN2C(=O)c3ccccc3S2(=O)=O)cc1 69.5%
COc1ccc2c(c1OC)C(=O)N(c1ncn[nH]1)C2 3.12%
C[N+]1(CC(=O)c2cccs2)CCOCC1 2.95%
COc1ccc(CNc2nc(-c3ccc(Cl)cc3)nn2C(=O)c2ccccc2)cc1 0.489%
Cc1nn(Cc2ccc(Cl)cc2)c(Cl)c1/C=N/NC(=O)CNc1ccccc1F 23%
CCOc1ccc(CNC(=O)c2ccc3c(c2)nnn3C2CCCC2)cc1 8.43%
Cc1cc(NC(=O)Nc2c[nH]c(=O)[nH]c2=O)ccc1Br 10%
COc1ccc(-n2c(SCC(N)=O)nc3c(oc4ccccc43)c2=O)cc1 10.5%
C/C(=C/c1ccccc1)C(=O)N1CCN(c2ccccc2)CC1 -4.42%
CCn1c(CNC(=O)C23CC4CC(CC(C4)C2)C3)nnc1SCC(=O)Nc1ccc(OC)cc1 22%
CN(C(=O)CSc1nnc(-c2c[nH]c3ccccc23)o1)C1CCS(=O)(=O)C1 (stereo not drawn) -6.49%
O=C(OCc1cc(=O)n2nc(C3CC3)sc2n1)c1ccccc1Cl 12%
CCOc1ccc(NC(=O)Cn2c(=O)n(CCCC(=O)NCc3ccc4c(c3)OCO4)c(=O)c3ccccc32)cc1 7.21%
Cc1cc(C)cc(-n2c(SCC(=O)NCC3CCCO3)nc3c([nH]c4ccccc43)c2=O)c1 (stereo not drawn) -50.7%
COc1ccc2cc(CNc3ccc(OC)c(OC)c3)c(=O)n(CC(=O)Nc3ccccc3F)c2c1 6.1%
COc1cccc(CNC(=O)CN2C(=O)CCc3cc(S(=O)(=O)N4CCOCC4)ccc32)c1 11.1%
CCN(CC)c1ccc(/C=C/c2c(C)cnc3ccc(C)cc23)cc1 -54.5%
Cc1ccc(-n2c(=O)c3cccnc3n2CC(=O)NCc2ccc(F)cc2)cc1C -30.2%
O=C(Nc1ccc(Br)cc1)c1ccc(Br)c(S(=O)(=O)NCc2ccccc2)c1 -67%
CC(C)(C)c1ccc(Oc2ccc(N)cc2)cc1 -82.1%
CCOc1ccc(NC(=O)Nc2ccc(N(C)C(C)=O)cc2)cc1 -10.8%
Cc1cc(C)cc(NC(=O)CSc2ccccc2)c1 65%
COc1ccc(CCNC(=O)CCc2c(C)nc3c(c(C)nn3-c3ccc(C)c(C)c3)c2C)c(OC)c1OC 5.62%
C/C(=N/NS(=O)(=O)c1ccccc1)c1ccc(NC(=O)C(F)(F)F)cc1 3.78%
COc1cc2nc(Cl)nc(NC3CC3)c2cc1OC 0%
COc1cc(OC)c(C2C=C(C(=O)O)Nc3ncnn32)cc1OC (stereo not drawn) 10.8%
Cc1[nH]c2ccccc2c1C(=O)C(=O)N(C)c1ccccc1 1.01%
COc1ccc(COCC(O)CN2CCC(C(N)=O)CC2)cc1 (stereo not drawn) -22.9%
CC(Nc1ccc(-c2nc(-c3ccco3)no2)cc1[N+](=O)[O-])c1ccccc1 (stereo not drawn) 0%
N#CNC1=NCN(CCc2ccccc2)CN1 -31%
CCCCOC(=O)CSc1ncnc2sc3c(c12)CCC(C)C3 (stereo not drawn) 2.09%
COc1cc2nc(SCc3ccc(F)cc3)n3nc(CCn4c(C)nc5ccccc54)nc3c2cc1OC 9.42%
Cc1ccc(Cc2c(-c3ccco3)nc3ccc(Cl)cn23)cc1 -32%
COc1ccc2c(c1)c(N1CCCC1=O)c(C(=O)Nc1ccccc1C(F)(F)F)n2C -15.9%
Cc1cccc(N2CCN(C(=O)c3oc(=O)c4ccccc4c3-c3ccccc3)CC2)c1C -3.27%
Cc1sc2ncn(CC(=O)N3CCN(c4ccc(F)cc4)CC3)c(=O)c2c1S(=O)(=O)N1CCN(c2ncccn2)CC1 -7.16%
CSc1n[nH]c(-c2ccco2)n1 5.48%
CC(C)CNC(=S)NNC(=O)c1ccccc1OC(F)F -0.636%
O=C(c1ccc2c(=O)n(Cc3ccco3)c(=S)[nH]c2c1)N1CCCC1 -11.9%
O=S(=O)(c1cccc(C(F)(F)F)c1)N1CCN(c2nc(-c3cccs3)nc3ccccc23)CC1 14.8%
Cc1noc(C)c1CSCC(=O)Nc1nc2ccc(Oc3ccccc3)cc2s1 -16.1%
Cc1ccsc1C(=O)NC1CCCCC1C (stereo not drawn) 23.2%
O=C1CC(c2ccccc2)CC2=C1C(c1ccco1)n1nc(C(F)(F)F)nc1N2 (stereo not drawn) 0%
CN(C)Cc1c(O)ccc2c(=O)c(-c3ccccc3Cl)coc12 -3.77%
CCN(CC)S(=O)(=O)c1ccc2c(c1)c(=O)c(C(=O)N1CCN(c3cccc(Cl)c3)CC1)cn2C 1.45%
COc1cc(OC)cc(C(=O)Nc2c(C(=O)Nc3ccc(F)cc3)oc3ccccc23)c1 -7.38%
COc1cc(CN(C(=O)c2ccccc2Br)c2ccccn2)cc(OC)c1OC 2.76%
COC(=O)[C@H](Cc1ccccc1)NC(=O)Nc1ccc(S(N)(=O)=O)cc1 -8.89%
COc1cc2[nH]c(O)c(C=O)c2cc1OC 1.23%
COc1cccc(NC(=O)N(Cc2cn(C)c3ccccc23)C2CCCCCC2)c1 -54.9%
Cc1ccc(S(=O)(=O)n2nc(-c3ccc(Cl)cc3)nc2NCc2ccccc2)cc1 2.77%
COc1cccc(N2CCN(S(=O)(=O)c3cc(Br)cc4c3N(C(=O)C3CC3)CC4)CC2)c1 3.39%
OC(CBr)CN1CCCCC1 (stereo not drawn) 0%
Cc1nc(NC(=O)C23CCC(C)(C(=O)O2)C3(C)C)sc1C (stereo not drawn) 0.809%
CCCCNC(=O)CSc1nccn1Cc1ccccc1 -5.11%

Potency, active:
Cc1ccc(-c2nc3ccc(Cl)cn3c2Cc2ccccc2)cc1 10 µM
CCS(=O)(=O)n1nc(-c2ccccc2)nc1SCc1ccccc1 3.98 µM
O=C(NCc1csc(-c2cccs2)n1)C1CC1 11.2 µM
COC(=O)c1ccc(CSc2nncn2C)cc1 10 µM
c1ccc(CCN2CN=C(Nc3nc4ccccc4o3)NC2)cc1 7.94 µM
c1ccc(-c2ccc(OCCN3CCOCC3)cc2)cc1 11.2 µM
CCCNC(=O)c1c(Cl)cnn1-c1ccc(C)cc1 10 µM
O=C(Nc1ccc(O)cc1)c1ccc(NC(=O)c2ccco2)cc1 3.16 µM
Cc1ccn(-c2cccc(-n3ccc(C)n3)n2)n1 12.6 µM
Cc1ccc(NC(=O)Nc2ccccc2)c(Br)c1 1.58 µM
COc1ccc(/C=C/c2nnc(NC(=O)C(C)C)s2)cc1 3.98 µM
CCn1nc(C)c(/C=N/NC(=O)Cc2ccc(Cl)cc2)c1C 7.94 µM
Cc1ccsc1C(=O)NCCc1ccco1 4.47 µM
Cc1nn2cc(-c3ccc(Cl)cc3)cnc2c1Br 8.91 µM
O=[N+]([O-])c1cccc(/C=N/Nc2ncc(Br)cn2)c1 4.47 µM
COc1ccc(C(=O)Nc2ccc(F)cc2F)cc1 6.31 µM
O=C(NCCCc1ccccc1)c1cc(COc2c(F)cccc2F)on1 12.6 µM
CCN(CC)C(=O)c1sc2nc(-c3ccccc3)ccc2c1N 2.24 µM
